Only some compounds are listed: those with a hit (about 22% of all), similar ones and a draw of the others.
CYP2C19 inh: human CYP2C19 inhibition; P33261; CYP2C19 Supersomes, luciferin-H EGE luminescence, 30 min; inhibition, % at 5 µM; 21% of 96,000 active; AID 778;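 active means CYP2C19 inhibition above a set limit at 5 µM in the primary screen, cut at about 50% in these data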;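 further: plate controls were negative control wells for no effect and 2.5 mM tranylcypromine positive control for full effect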
cytoskel mod: modifiers of cytoskeleton assembly. AID 836. inhibition, % at 2 µM. HUVEC TNFa F-actin phalloidin imaging, high content. 0.18% of 91,000 active;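 active means inhibition above the batch mean plus 3 SD and confirmed as a hit by visual image inspection, cut at about 30% in these data, passing the limit was not always enough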
CYP2C9 inhib: inhibitors of human CYP2C9 | P11712 | CYP2C9 Supersomes, luciferin-H conversion, luminescence | inhibition, % at 5 µM | 20% of 96,000 active;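 active means blocking of liver enzyme CYP2C9 beyond about 50% at 5 µM, limit read from the data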
Target sequence (P11712 whole entry, looked up): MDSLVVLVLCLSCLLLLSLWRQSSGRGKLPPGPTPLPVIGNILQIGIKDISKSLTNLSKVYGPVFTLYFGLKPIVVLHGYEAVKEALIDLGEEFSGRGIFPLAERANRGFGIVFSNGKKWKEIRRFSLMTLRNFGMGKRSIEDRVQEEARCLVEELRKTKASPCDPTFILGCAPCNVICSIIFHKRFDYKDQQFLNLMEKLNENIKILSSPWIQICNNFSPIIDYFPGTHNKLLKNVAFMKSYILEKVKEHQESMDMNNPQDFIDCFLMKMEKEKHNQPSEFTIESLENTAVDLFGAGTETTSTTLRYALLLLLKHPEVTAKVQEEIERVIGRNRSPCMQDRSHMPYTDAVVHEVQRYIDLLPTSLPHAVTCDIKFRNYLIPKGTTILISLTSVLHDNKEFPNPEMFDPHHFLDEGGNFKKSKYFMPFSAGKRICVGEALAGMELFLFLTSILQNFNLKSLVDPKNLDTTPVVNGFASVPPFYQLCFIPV
E-sel TNF inh: TNF alpha driven E-selectin expression inhibition; inhibition, % at 2 µM; AID 1246; 0.71% of 120,000 active; HUVEC TNFa-induced E-selectin immunofluorescence, high content;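 active means inhibition above the batch mean plus 3 SD, and confirmed as a hit on visual image review, cut at about 43% in these data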;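 further: 0% = TNF-stimulated DMSO wells and 100% = unstimulated control wells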
CYP2C9 activ: increases human cytochrome P450 2C9 activity | activation factor at 5 µM | 1.4% of 96,000 active | recombinant CYP2C9, luciferin-H conversion, luminescence; stronger effect = higher value; factor 1 = untreated enzyme, 0 = blocked | P11712;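 active means activation factor of 2 or more for CYP2C9 at a 5 µM dose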;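 further: 0 = sulfaphenazole-blocked wells and 1 = vehicle-only wells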
CYP2C19 activ: increases human CYP2C19 enzyme activity; P33261; recombinant CYP2C19, luciferin-H EGE luminescence; stronger effect = higher value; 0 = fully inhibited enzyme, 1 = untreated enzyme; activation factor at 5 µM; 96,000 tested, under 10 active; AID 1025;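 active means activation factor of at least 2 at 5 µM in the primary screen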;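 further: 0 = wells with 2.5 mM tranylcypromine and 1 = vehicle-only wells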
* marks the source's active call; other numbers are inactive results; · = not tested or not shown.

SMILES	CYP2C19 inh	cytoskel mod	CYP2C9 inhib	E-sel TNF inh	CYP2C9 activ	CYP2C19 activ
CC1CCN(c2ccc(C(=O)O)cc2)CC1	1.8	5.7	2.4	6.8	1	1
Cc1ccc2sc3ccc(NC(=O)c4ccccc4Cl)cc3c(=O)c2c1	41.3	-3.1	9.2	15.9	0.9	0.6
CC1CCCCC1NC(=O)CSc1nnc(-c2ccccc2)n1N (stereo not drawn)	88.2*	·	56.1*	-4.3	0.4	0.1
O=C(CSc1nnc(CNc2ccc(F)cc2)n1Cc1ccccc1)N1CCOCC1	-0.7	·	13.6	·	0.9	1
COC(=O)c1cc(Br)c(=O)n(-c2ccccn2)c1	-4.5	22.6	-1.6	·	1	1
O=C(c1scc2c1CCCC2)N1CCOCC1	15.5	12.8	-2.0	·	1	0.8
COc1cc(/C=N/n2cnnc2)ccc1OCC(=O)N1CCOCC1	·	·	·	3.8	·	·
O=C1C2C3C=CC(C2C(=O)N1CCCO)C1C2C(=O)N(CCCO)C(=O)C2C31 (stereo not drawn)	-12.1	-17.8	-5.6	1.6	1.1	1.1
C=CCn1c(C)cc(C(=O)CSc2n[nH]c(N)n2)c1C	26.5	10.3	-157.0	3.6	2.6*	0.7
Cc1ccc(C23CC4CC(CC(C(=O)N5CCOCC5)(C4)C2)C3)cc1	76.5*	11.9	56.7*	3.7	0.4	0.2
CC(C)[C@H](NC(=O)c1ccccc1)C(=O)OCC(=O)Nc1ccc(Cl)cc1C(F)(F)F	·	·	·	-20.5	·	·
COC(=O)c1sccc1NC(=O)CSc1ccccc1NS(=O)(=O)c1ccc(Br)cc1	18.7	·	79.8*	·	0.2	0.8
CN(C)C(CNC(=O)CCCc1c[nH]c2ccccc12)c1ccco1 (stereo not drawn)	29.3	-1.6	-29.9	-49.5	1.3	0.7
Cc1onc(-c2c(Cl)cccc2Cl)c1C(=O)Nc1ccc2c(c1)OCCO2	53.6*	-8.0	88.5*	-13.6	0.1	0.5
CN1CCN(c2ccc([N+](=O)[O-])cc2S(=O)(=O)N2CCOCC2)CC1	26.8	6.4	-6.4	-12.4	1.1	0.7
CC1=NC(C(F)(F)F)(C(F)(F)F)C2=C(CC(C)(C)CC2=O)N1Cc1ccco1	56.1*	0.0	53.7*	-0.8	0.5	0.4
CC(C)Cc1cc(C(=O)O)n[nH]1	-20.0	-27.1	-23.0	·	1.2	1.2
COc1cc2c(cc1OC)CN(C(=O)c1ccc3nc[nH]c3c1)CC2	·	·	·	-2.7	·	·
Cn1nnnc1SCc1c(F)cccc1F	25.6	48.0	1.4	18.4	1	0.7
Cc1noc(C)c1CSc1ncnc2ccccc12	96.2*	-1.4	86.1*	-21.4	0.1	0
O=C(Nc1ccc(-c2nc3ccccc3o2)cc1)c1ccc2c(c1)OCO2	7.2	-3.2	14.9	-0.4	0.9	0.9
Cc1cc(C(F)(F)F)nn1CC(=O)NCC1CCCO1 (stereo not drawn)	-6.2	·	-6.4	-16.1	1.1	1.1
CC(C)OCCCNC(=O)CCSc1ccc(Cl)cc1	62.7*	2.3	78.2*	4.1	0.2	0.4
CC(=O)Oc1ccccc1C(=O)Oc1ccc(/C=N/n2cnnc2)cc1	42.7	9.6	95.0*	19.3	0.1	0.6
CS(=O)(=O)N1CCCC(C(=O)NCc2cccs2)C1 (stereo not drawn)	-0.2	6.1	2.9	·	1	1
SMILES	CYP2C19 inh	cytoskel mod	CYP2C9 inhib	E-sel TNF inh	CYP2C9 activ	CYP2C19 activ
c1ccc(CC2CCN(c3nnnn3-c3ccccc3)CC2)cc1	62.6*	26.8	54.3*	·	0.5	0.4
CC1(C)C2CCC13CS(=O)(=O)N[C@@H]3C2 (stereo partly drawn)	9.7	-5.0	9.9	1.5	0.9	0.9
O=C(CSc1nc(-c2ccco2)cc(C(F)(F)F)n1)Nc1cccnc1	26.2	11.9	53.2*	38.7	0.5	0.7
Cc1cc(C)nc(N(C#N)Cc2ccc([N+](=O)[O-])cc2)n1	·	·	·	17.4	·	·
Cc1cccc(Nc2nc(NC(C)C)nc(Oc3ccc(=O)n(C)n3)n2)c1	15.7	9.8	52.7*	10.4	0.5	0.8
CCOC(=O)Cc1nnc(NC(=O)CSc2nnc3c4ccccc4n(C)c3n2)s1	95.8*	10.9	91.5*	3.4	0.1	0
COC(=O)Nc1ccc2ncn(C)c(=O)c2c1	-6.2	2.5	-4.1	1.3	1	1.1
COc1cc2c(cc1OC)C1=C(C#N)CC/C(=N\S(=O)(=O)c3ccccc3)N1CC2	68.8*	·	86.8*	·	0.1	0.3
Cc1ccc(NC(=O)c2ccc(CSc3nnc(-c4ccncc4)n3C)cc2)c(C)c1	20.3	7.8	65.8*	-15.1	0.3	0.8
COc1ccc(S(=O)(=O)NCCSc2ccccc2)cc1OC	97.2*	-1.5	-138.8	-0.1	2.4*	0
CC(C)c1cc(Br)ccc1OCCCN1C(=O)NC(C)(C)C1=O	91.7*	26.8	78.5*	-15.3	0.2	0.1
Cc1ccc(NC(=O)c2cc([N+](=O)[O-])ccc2NCc2cccnc2)cc1Cl	84.8*	-36.6	92.0*	-34.6	0.1	0.2
Cc1onc(-c2ccccc2)c1C(=O)OCC(=O)c1ccccc1	69.3*	·	54.1*	-44.4	0.5	0.3
CCCCN(C)Cc1c(C)[nH]c2c(Cl)cccc2c1=O	16.0	-10.8	2.7	3.9	1	0.8
CCC(CC)C(=O)c1c[nH]c(C(=O)NCCCn2ccnc2)c1	66.6*	11.7	92.3*	31.9	0.1	0.3
O=C(Nc1ccccc1)N(CCCN1CCOCC1)Cc1cccs1	13.8	9.4	4.2	0.8	1	0.9
COCCNC(=S)NC12CC3CC(CC(C3)C1)C2	39.9	3.9	-7.7	24.4	1.1	0.6
COc1ccc(N2CCC(CNC(=O)Nc3cccc(OC)c3)C2)cc1 (stereo not drawn)	39.9	-19.6	75.9*	18.1	0.2	0.6
O=C(NCCc1ccccc1)C1CCN(S(=O)(=O)c2cccc3nsnc23)CC1	20.8	25.8	-103.6	·	2*	0.8
CCN(CC)c1ccc(NC(=O)c2cc(OC)cc(OC)c2)c(C)c1	23.6	-6.7	-87.0	·	1.9	0.8
O=C(c1cccs1)N(c1cccc(Cl)c1)C1C=CS(=O)(=O)C1 (stereo not drawn)	·	·	·	-8.4	·	·
COCCNC(=O)C(C)OC(=O)c1cc2sccc2n1C (stereo not drawn)	49.6	-25.9	-9.2	-4.5	1.1	0.5
O=C(Nc1ccccc1)Nc1ccc(Cl)c(S(=O)(=O)N2CCOCC2)c1	·	·	·	42.8	·	·
COc1nnc(-c2ccc(N3CCOCC3)c(NC(=O)C3CCCCC3)c2)c2ccccc12	24.2	-14.3	41.1	-5.7	0.6	0.8
COC(=O)C1=CNC=C(C(=O)OC)C1c1ccccc1Cl	84.5*	2.5	69.8*	-16.3	0.3	0.2
Cc1ccc(Cn2ccc(NC(=O)c3c(-c4ccccc4Cl)noc3C)n2)cc1	25.1	7.0	51.5*	-63.4	0.5	0.7
C(=N\Nc1ccccn1)/c1ccc2c(c1)OCCO2	·	·	·	-3.0	·	·
